Experimental data taken from PubChem BioAssay AID1159580 (chemical genetic matrix, 2015).
Several values for one entry are separate records, joined by “and”; a condition that tells them apart may be missing. Equal entries are not always repeated. Hit rate of the full screen: of about 5,500 compounds, about 2,000 (36%) were called active. Another 18% or so got no clear call; they are omitted. Cut-off read from the data, not from the text of the source: active = normalized growth mostly below about 0.91 (no sharp cut-off); inconclusive = no clear call, values can overlap the other calls; inactive = mostly above about 0.92. Some of the results follow.

Assay: chemical genetic growth profiling, strain panel (AID 1159580);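 note: tested at 20 µM; growth read once vehicle control cultures reached saturation at 30 °C; 1 = growth at the plate median or of vehicle wells; lower values mean less growth of the strain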
Settings: S. cerevisiae deletion strains, growth OD

Measured: normalized growth

NC(N)=NCCCCN=C(N)N
inactive: locus YAL013W, strain DEP1, hits give low values 0.997 | locus YAL021C, strain ccr4, hits give low values 0.993 | locus YAL026C, strain drs2, hits give low values 0.984 | locus YAL030W, strain snc1, hits give low values 1 | locus YAL040C, strain CLN3, hits give low values 1.01 | locus YBL061C, strain skt5, hits give low values 1.01 | locus YBR009C, strain hhf1, hits give low values 1.01 | locus YBR021W, strain FUR4, hits give low values 1.04 | locus YBR023C, strain chs3, hits give low values 1.01 | locus YBR171W, strain sec66, hits give low values 0.986 | locus YBR229C, strain ROT2, hits give low values 0.957 | locus YBR231C, strain swc5, hits give low values 1 | locus YBR279W, strain paf1, hits give low values 0.992 | locus YCL011C, strain gbp2, hits give low values 1.01 | locus YCL016C, strain dcc1, hits give low values 1.01 | locus YCL029C, strain bik1, hits give low values 0.989 | locus YCL061C, strain MRC1, hits give low values 1 | locus YCL069W, strain vba3, hits give low values 0.984 | locus YCR088W, strain abp1, hits give low values 1 | locus YDL005C, strain med2, hits give low values 0.998 | locus YDL035C, strain GPR1, hits give low values 0.985 | locus YDL040C, strain nat1, hits give low values 1 | locus YDL074C, strain BRE1, hits give low values 0.957 | locus YDL101C, strain DUN1, hits give low values 0.953 | locus YDL134C, strain PPH21, hits give low values 0.995 | locus YDL185W, strain tfp1, hits give low values 0.968 | locus YDL192W, strain arf1, hits give low values 0.992 | locus YDR001C, strain nth1, hits give low values 1 | locus YDR069C, strain doa4, hits give low values 0.999 | locus YDR101C, strain arx1, hits give low values 1 | locus YDR137W, strain rgp1, hits give low values 1.01 | locus YDR150W, strain NUM1, hits give low values 0.983 | locus YDR159W, strain sac3, hits give low values 1 | locus YDR162C, strain NBP2, hits give low values 0.948 | locus YDR195W, strain ref2 0.984 | locus YDR297W, strain sur2, hits give low values 0.999 | locus YDR318W, strain mcm21, hits give low values 1.01 | locus YDR334W, strain swr1, hits give low values 0.99 | locus YDR335W, strain msn5, hits give low values 0.997 | locus YDR388W, hits give low values 0.996 | locus YDR392W, strain spt3, hits give low values 0.946 | locus YDR502C, strain sam2, hits give low values 0.991 | locus YEL003W, strain gim4, hits give low values 0.993 | locus YEL037C, strain rad23, hits give low values 0.964 | locus YEL061C, strain CIN8 (second series), hits give low values 0.991 | locus YEL061C, strain CIN8, hits give low values 0.989 | locus YER002W, strain NOP16, hits give low values 1 | locus YER015W, strain faa2, hits give low values 0.997 | locus YER016W, strain bim1, hits give low values 1 | locus YER110C, hits give low values 0.99 | locus YER111C, strain swi4, hits give low values 0.99 | locus YER155C, strain BEM2 (second series), hits give low values 1.01 | locus YER155C, strain BEM2, hits give low values 1 | locus YER167W, strain BCK2, hits give low values 1.01 | locus YFR010W, strain ubp6, hits give low values 0.98 | locus YGL078C, strain dbp3, hits give low values 0.996 | locus YGL086W, strain mad1, hits give low values 1.01 | locus YGL167C, strain pmr1, hits give low values 1.01 | locus YGL173C, strain kem1, hits give low values 0.995 | locus YGL227W, strain vid30, hits give low values 1 | locus YGL240W, strain doc1, hits give low values 1 | locus YGL248W, strain PDE1, hits give low values 0.994 | locus YGL253W, strain hxk2, hits give low values 1 | locus YGR078C, strain PAC10, hits give low values 0.969 and 0.994 | locus YGR135W, strain pre9, hits give low values 0.982 | locus YGR229C, strain SMI1, hits give low values 0.999 | locus YGR252W, strain gcn5, hits give low values 1.03 | locus YHR013C, strain ard1, hits give low values 1 | locus YHR027C, strain rpn1, hits give low values 1 | locus YHR030C, strain SLT2, hits give low values 1 and 0.976 | locus YHR079C, strain IRE1 (second series), hits give low values 1.01 | locus YHR079C, strain IRE1, hits give low values 0.986 | locus YHR094C, strain hxt1, hits give low values 1.01 | locus YHR129C, strain ARP1, hits give low values 0.994 | locus YHR142W, strain chs7, hits give low values 1 | locus YHR200W, strain rpn10, hits give low values 1.01 | locus YIL066C, strain RNR3, hits give low values 0.969 | locus YIL073C, strain SPO22, hits give low values 1.03 | locus YIL125W, strain kgd1, hits give low values 0.992 | locus YIR030C, strain dcg1, hits give low values 0.993 | locus YJL092W, strain hpr5, hits give low values 0.999 | locus YJL095W, strain BCK1 (second series), hits give low values 1.01 | locus YJL095W, strain BCK1, hits give low values 0.992 and 0.985 | locus YJL115W, strain asf1, hits give low values 0.993 | locus YJL129C, strain trk1, hits give low values 1.02 | locus YJL134W, strain LCB3, hits give low values 0.989 | locus YJL154C, strain vps35, hits give low values 0.992 | locus YJL164C, strain tpk1, hits give low values 1.01 | locus YJL166W, strain qcr8, hits give low values 1.01 | locus YJL168C, strain set2, hits give low values 0.992 | locus YJL187C, strain SWE1 (second series), hits give low values 0.969 | locus YJL187C, strain SWE1, hits give low values 1.01 | locus YJR043C, strain POL32, hits give low values 1.02 | locus YJR066W, strain TOR1, hits give low values 0.99 | locus YJR075W, strain HOC1, hits give low values 0.94
